# Measured values as given in the supplement of paper PMC4466140.
# Biological target: AgAbp1
# Experiment: SPOT peptide array binding signal intensity (averaged, normalized) (arbitrary units (background-subtracted, floor 0; scale differs between SH3 domains)); higher = stronger binding of the SH3 domain to the peptide
# Method in brief: (§1)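 GST-fused SH3 domains from four yeast species were expressed in E. coli BL21(DE3), purified on glutathione Sepharose and incubated at 10 μg/ml overnight at 4°C in TBS-based blocking buffer on cellulose membranes carrying synthetic 15-mer peptides, with cysteines replaced by serines. Bound protein was detected with anti-GST antibody, an HRP anti-mouse secondary and luminol, then imaged and quantified with Genespotter. Binding signal is the normalized, background-subtracted spot intensity averaged over replicates, in arbitrary units that differ between domains.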
row,Binder,SPOT peptide array binding signal intensity
1,IVNKPLPPLPVAGSS,177

# Biological target: AgBbc1
# Experiment: as above
# Method in brief: as §1
row,Binder,SPOT peptide array binding signal intensity
1,IVNKPLPPLPVAGSS,≤ 0

# Biological target: AgBem1-D1
# Experiment: as above
# Method in brief: as §1
row,Binder,SPOT peptide array binding signal intensity
1,IVNKPLPPLPVAGSS,5.5

# Biological target: AgBzz1-D1
# Experiment: as above
# Method in brief: as §1
row,Binder,SPOT peptide array binding signal intensity
1,IVNKPLPPLPVAGSS,30

# Biological target: AgBzz1-D2
# Experiment: as above
# Method in brief: as §1
row,Binder,SPOT peptide array binding signal intensity
1,IVNKPLPPLPVAGSS,17.5

# Biological target: AgCyk3
# Experiment: as above
# Method in brief: as §1
row,Binder,SPOT peptide array binding signal intensity
1,IVNKPLPPLPVAGSS,≤ 0

# Biological target: AgFus1
# Experiment: as above
# Method in brief: as §1
row,Binder,SPOT peptide array binding signal intensity
1,IVNKPLPPLPVAGSS,1.5

# Biological target: AgHof1
# Experiment: as above
# Method in brief: as §1
row,Binder,SPOT peptide array binding signal intensity
1,IVNKPLPPLPVAGSS,748

# Biological target: AgHse1
# Experiment: as above
# Method in brief: as §1
row,Binder,SPOT peptide array binding signal intensity
1,IVNKPLPPLPVAGSS,17.5

# Biological target: AgLsb1
# Experiment: as above
# Method in brief: as §1
row,Binder,SPOT peptide array binding signal intensity
1,IVNKPLPPLPVAGSS,≤ 0

# Biological target: AgLsb4
# Experiment: as above
# Method in brief: as §1
row,Binder,SPOT peptide array binding signal intensity
1,IVNKPLPPLPVAGSS,7.5

# Biological target: AgMyo5
# Experiment: as above
# Method in brief: as §1
row,Binder,SPOT peptide array binding signal intensity
1,IVNKPLPPLPVAGSS,≤ 0

# Biological target: AgNbp2
# Experiment: as above
# Method in brief: as §1
row,Binder,SPOT peptide array binding signal intensity
1,IVNKPLPPLPVAGSS,≤ 0

# Biological target: AgRvs167
# Experiment: as above
# Method in brief: as §1
row,Binder,SPOT peptide array binding signal intensity
1,IVNKPLPPLPVAGSS,2.33

# Biological target: AgSho1
# Experiment: as above
# Method in brief: as §1
row,Binder,SPOT peptide array binding signal intensity
1,IVNKPLPPLPVAGSS,6850

# Biological target: AgSla1-D1-D2
# Experiment: as above
# Method in brief: as §1
row,Binder,SPOT peptide array binding signal intensity
1,IVNKPLPPLPVAGSS,1

# Biological target: AgSla1-D3
# Experiment: as above
# Method in brief: as §1
row,Binder,SPOT peptide array binding signal intensity
1,IVNKPLPPLPVAGSS,≤ 0

# Biological target: CaAbp1-D1
# Experiment: as above
# Method in brief: as §1
row,Binder,SPOT peptide array binding signal intensity
1,IVNKPLPPLPVAGSS,21.5

# Biological target: CaAbp1-D2
# Experiment: as above
# Method in brief: as §1
row,Binder,SPOT peptide array binding signal intensity
1,IVNKPLPPLPVAGSS,48

# Biological target: CaBbc1
# Experiment: as above
# Method in brief: as §1
row,Binder,SPOT peptide array binding signal intensity
1,IVNKPLPPLPVAGSS,≤ 0

# Biological target: CaBem1-D1
# Experiment: as above
# Method in brief: as §1
row,Binder,SPOT peptide array binding signal intensity
1,IVNKPLPPLPVAGSS,≤ 0

# Biological target: CaBzz1-D1
# Experiment: as above
# Method in brief: as §1
row,Binder,SPOT peptide array binding signal intensity
1,IVNKPLPPLPVAGSS,459

# Biological target: CaBzz1-D2
# Experiment: as above
# Method in brief: as §1
row,Binder,SPOT peptide array binding signal intensity
1,IVNKPLPPLPVAGSS,≤ 0

# Biological target: CaCyk3
# Experiment: as above
# Method in brief: as §1
row,Binder,SPOT peptide array binding signal intensity
1,IVNKPLPPLPVAGSS,0.5

# Biological target: CaFus1
# Experiment: as above
# Method in brief: as §1
row,Binder,SPOT peptide array binding signal intensity
1,IVNKPLPPLPVAGSS,232

# Biological target: CaHof1
# Experiment: as above
# Method in brief: as §1
row,Binder,SPOT peptide array binding signal intensity
1,IVNKPLPPLPVAGSS,55.2

# Biological target: CaHse1
# Experiment: as above
# Method in brief: as §1
row,Binder,SPOT peptide array binding signal intensity
1,IVNKPLPPLPVAGSS,1300

# Biological target: CaLsb1
# Experiment: as above
# Method in brief: as §1
row,Binder,SPOT peptide array binding signal intensity
1,IVNKPLPPLPVAGSS,≤ 0

# Biological target: CaLsb4
# Experiment: as above
# Method in brief: as §1
row,Binder,SPOT peptide array binding signal intensity
1,IVNKPLPPLPVAGSS,≤ 0

# Biological target: CaMyo5
# Experiment: as above
# Method in brief: as §1
row,Binder,SPOT peptide array binding signal intensity
1,IVNKPLPPLPVAGSS,≤ 0

# Biological target: CaNbp2
# Experiment: as above
# Method in brief: as §1
row,Binder,SPOT peptide array binding signal intensity
1,IVNKPLPPLPVAGSS,≤ 0

# Biological target: CaRvs167
# Experiment: as above
# Method in brief: as §1
row,Binder,SPOT peptide array binding signal intensity
1,IVNKPLPPLPVAGSS,1.17

# Biological target: CaRvs167-3
# Experiment: as above
# Method in brief: as §1
row,Binder,SPOT peptide array binding signal intensity
1,IVNKPLPPLPVAGSS,≤ 0

# Biological target: CaSho1
# Experiment: as above
# Method in brief: as §1
row,Binder,SPOT peptide array binding signal intensity
1,IVNKPLPPLPVAGSS,6570

# Biological target: CaSla1-D1-D2
# Experiment: as above
# Method in brief: as §1
row,Binder,SPOT peptide array binding signal intensity
1,IVNKPLPPLPVAGSS,338

# Biological target: CaSla1-D3
# Experiment: as above
# Method in brief: as §1
row,Binder,SPOT peptide array binding signal intensity
1,IVNKPLPPLPVAGSS,0.5

# Biological target: ScAbp1
# Experiment: as above
# Method in brief: as §1
row,Binder,SPOT peptide array binding signal intensity
1,IVNKPLPPLPVAGSS,378
